USP17 inh: inhibitors of human USP17 deubiquitinase; Ubiquitin carboxyl-terminal hydrolase 17-like protein 5 (Homo sapiens), A8MUK1; purified USP17, Ub-rhodamine cleavage fluorescence, 3 h; inhibition, % at 50 µM; actives 6.5% (n = 47,000); AID 1645855, 2021
USP28 inh: inhibitors of human USP28 deubiquitinase; purified USP28, Ub-rhodamine cleavage fluorescence, 30 min; Ubiquitin carboxyl-terminal hydrolase 28 (Homo sapiens), Q96RU2; inhibition, % at 25 µM; actives 3% (n = 47,000)
Target sequence (Q96RU2 whole entry, looked up): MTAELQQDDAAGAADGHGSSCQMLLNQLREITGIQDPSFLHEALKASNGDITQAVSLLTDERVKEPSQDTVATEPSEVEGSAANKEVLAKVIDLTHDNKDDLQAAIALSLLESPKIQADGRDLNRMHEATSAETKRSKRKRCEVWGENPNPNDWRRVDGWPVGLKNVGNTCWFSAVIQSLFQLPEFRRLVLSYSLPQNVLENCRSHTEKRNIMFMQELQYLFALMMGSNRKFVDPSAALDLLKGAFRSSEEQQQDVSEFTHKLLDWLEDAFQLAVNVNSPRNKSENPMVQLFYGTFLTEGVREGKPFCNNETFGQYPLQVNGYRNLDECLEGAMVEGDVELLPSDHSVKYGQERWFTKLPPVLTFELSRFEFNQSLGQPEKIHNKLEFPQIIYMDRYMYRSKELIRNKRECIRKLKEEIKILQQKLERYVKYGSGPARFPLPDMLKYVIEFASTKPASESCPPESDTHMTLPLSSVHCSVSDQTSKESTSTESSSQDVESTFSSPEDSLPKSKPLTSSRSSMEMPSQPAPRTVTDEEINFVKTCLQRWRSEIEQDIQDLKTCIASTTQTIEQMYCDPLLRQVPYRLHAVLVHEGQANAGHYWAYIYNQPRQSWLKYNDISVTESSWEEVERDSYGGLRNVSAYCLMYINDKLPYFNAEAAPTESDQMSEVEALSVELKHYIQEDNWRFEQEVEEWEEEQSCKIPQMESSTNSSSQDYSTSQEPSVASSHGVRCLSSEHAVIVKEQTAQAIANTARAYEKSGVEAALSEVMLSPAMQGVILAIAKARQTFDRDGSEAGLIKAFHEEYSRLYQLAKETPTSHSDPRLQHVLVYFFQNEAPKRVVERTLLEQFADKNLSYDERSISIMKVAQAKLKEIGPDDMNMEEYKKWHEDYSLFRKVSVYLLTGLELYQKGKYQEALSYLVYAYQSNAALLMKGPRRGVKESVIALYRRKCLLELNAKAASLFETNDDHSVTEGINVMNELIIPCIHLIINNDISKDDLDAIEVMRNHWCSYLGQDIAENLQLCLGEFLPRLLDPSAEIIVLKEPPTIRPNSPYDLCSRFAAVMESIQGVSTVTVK
USP30 block: inhibitors of human USP30 deubiquitinase; Ubiquitin carboxyl-terminal hydrolase 30 (Homo sapiens), Q70CQ3; purified USP30, Ub-rhodamine cleavage fluorescence; inhibition, % at 25 µM; actives 5.3% (n = 47,000)
An asterisk follows results filed as active. Rows were chosen to be rich in hits. Some 11% of all compounds tested hit in one or more screens of this group. Cut-off read from the data, not from the text of the source: active = inhibition above about 30%; inactive = the rest.

Screening COc1ccc2nc(NC(=O)c3cc4ccc5cccnc5c4[nH]3)sc2c1 returned USP17 inh 8, USP28 inh 1 and USP30 block 3.
`CCOc1ccc(-c2nnc(NC(=O)C3CCN(S(=O)(=O)c4ccccc4)CC3)o2)cc1` gave USP17 inh -17, USP28 inh -10 and USP30 block -74.
`COCCNC(=O)Cn1nnc(-c2ccc(-c3ccc(OC)cc3)cc2)n1` gave USP17 inh 26, USP28 inh 11 and USP30 block 35*.
Screening O=C(CCC(=O)N1CCC(C(=O)N2CCOCC2)CC1)Nc1ccc(Oc2ccccc2)cc1 returned USP28 inh 18 and USP30 block 24.
For O=C(Nc1ccc(Cl)cn1)c1ccn(COc2ccccc2)n1 the results were USP17 inh 15, USP28 inh 12 and USP30 block 16.
`O=C(c1ccncc1)N1CCC(c2c[nH]c3ccccc23)(c2c[nH]c3ccccc23)CC1` gave USP17 inh 47*, USP28 inh 6 and USP30 block 4.
Screening CCn1c(=O)c(CCC(=O)Nc2ccc(C)cc2C)nc2c(C)nn(-c3ccc(C)cc3)c21 returned USP17 inh 22, USP28 inh 10 and USP30 block 23.
C=C(C)[C@@H]1CC[C@]2(C)[C@H](CC[C@@H]3[C@@H](C(C)(O)CCC=C(C)C)CC[C@]32C)[C@@]1(C)CCC(=O)O (some centres not stated) was read as USP17 inh 99*, USP28 inh 69* and USP30 block 93*.
Screening CCOc1ccc2[nH]c(=O)c(-c3nc4ccc(C)cn4c3NCc3ccccc3)cc2c1 returned USP17 inh 49*, USP28 inh 32* and USP30 block 26.
`CCCSc1nc(NC2CCCCC2)c2c3c(sc2n1)COC(C)(CC)C3` (configuration not stated) gave USP17 inh 1, USP28 inh 4 and USP30 block -10.
Screening CC(Nc1ncc(-c2ccc(Cl)cc2)cn1)c1ccccc1 (configuration not stated) returned USP17 inh -7, USP28 inh -2 and USP30 block 11.
Screening CCN1CCN(c2cc(C)c3cc(NC(=O)c4cncc(Br)c4)ccc3n2)CC1 returned USP17 inh -16, USP28 inh 21 and USP30 block -44.
Screening COc1ccc(C(=O)NCc2c(C)nc3sc(C)nn23)cn1 returned USP17 inh 8, USP28 inh 0 and USP30 block 5.
For N#Cc1cc(C(=O)c2ccc(Cl)cc2)c[nH]1 the results were USP17 inh 51*, USP28 inh 28 and USP30 block 29.
For COc1ccc(-c2ccc(CCC(=O)Nc3c(C)cccc3C)o2)cc1 the results were USP17 inh 26, USP28 inh 12 and USP30 block 44*.
`O=C(NC1CCCCCC1)C1CCCN(C(=O)c2cc(-c3ccccn3)n[nH]2)C1` (configuration not stated) gave USP17 inh 0, USP28 inh -4 and USP30 block 22.
CC1CCN(c2nnc(-c3nc(C4CC4)no3)c3ccccc23)CC1 was read as USP17 inh 21, USP28 inh 22 and USP30 block 57*.
CCNC(=O)C1(c2ccc(NS(=O)(=O)c3ccc(OCC)cc3)cc2)CC1 was read as USP17 inh -18, USP28 inh -1 and USP30 block -11.
Cc1cc(NC(=O)Cn2c(=O)n(CCc3ccccc3)c(=O)c3ccccc32)n[nH]1 was read as USP17 inh 25, USP28 inh 0 and USP30 block 6.
CN(C)S(=O)(=O)c1cccc(C(=O)OCc2ccccc2C#N)c1 was read as USP17 inh 0, USP28 inh 36* and USP30 block 22.
CC1CCCN(CCCNC(=O)c2ccc(N3CCc4ccccc43)s2)C1 (configuration not stated) was read as USP17 inh 3, USP28 inh 58* and USP30 block 24.
For O=C(Nc1ccccc1)/C(=C/c1ccco1)n1nnnc1-c1ccccc1 the results were USP17 inh -7, USP28 inh -16 and USP30 block -69.
Cc1ccc(-n2nc3c(c2NC(=O)c2ccc(F)cc2)CS(=O)(=O)C3)c(C)c1 was read as USP28 inh -19 and USP30 block -12.
For CC(C)Cc1cc(-c2nnc3sc(-c4ccco4)nn23)n[nH]1 the results were USP17 inh 73*, USP28 inh 39* and USP30 block -3.

Assay outcomes from PubChem BioAssay.
